What all share (test): NCI-60 one-dose screen, 48 h (100 = growth as untreated, 0 = no growth, -100 = all killed)
Holding throughout (details): 10 µM unless noted

The subject of experiment [1] is HCT-15 colon.
In experiment [2] the test system is HT29 colon.
Experiment [3] relates to SNB-75 CNS.
Experiment [4] deals with SNB-19 CNS.
In experiment [5] the test system is U251 CNS.
The subject of experiment [6] is PC-3 prostate.
The test system of experiment [7] is SK-MEL-5 melanoma.
The test system of experiment [8] is UACC-62 melanoma.
The test system of experiment [9] is LOX IMVI melanoma.
The test system of experiment [10] is SK-MEL-2 melanoma.
Experiment [11] deals with EKVX NSCLC.
Experiment [12] has as its system SN12C renal.
Experiment [13] deals with UO-31 renal.
In experiment [14] the test system is TK-10 renal.
The subject of experiment [15] is ACHN renal.
The subject of experiment [16] is CAKI-1 renal.
The test system of experiment [17] is A498 renal.
The test system of experiment [18] is CCRF-CEM leukemia.
Experiment [19] has as its system MOLT-4 leukemia.
For experiment [20], the system named is SK-MEL-28 melanoma.

About 83,000 compounds went through this panel and 20% of them were active in at least one assay; those are over-represented in the sample as a whole.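 The test compound was applied at a single concentration to cells in 96-well plates for 48 hours, and percent growth was recorded.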 Unmarked numbers belong to inactive results. Calls of active or inactive are those of the source. Rule for the calls: active = growth percent below 10; inactive = the rest.

Consider `O=[N+]([O-])c1cc(/C=N/Nc2nc(N/N=C/c3ccc(Cl)c([N+](=O)[O-])c3)nc(N3CCCCC3)n2)ccc1Cl`, for which the growth in experiment [1] was 49.7%; in experiment [2] it was 7.43% (active); in [3], 136%; in experiment [4], 72.6%; in [5], 18.5%; in experiment [6] it was 53.4%. For the same molecule, the growth is 77.8% in experiment [7]; 43.1% in experiment [8]; 66% in [9]; 80.7% in [10]; 78% in experiment [11]; 72.3% in experiment [12]. Besides, the growth in experiment [13] is 47.5%; in experiment [14] it was 93.8%; in experiment [15] it was 35.2%; in experiment [16], 72.4%; in experiment [17], 108%; in experiment [18], 61.3%. Also, in experiment [19], the growth is 42.3%.

Regarding `CC(C)(C)n1nnnc1C(Nc1cccc2c1OCO2)c1cc2cccc3ccc4cccc1c4c32` (stereo not given), the growth in [1] was 71%; in experiment [2] it was 81.2%; in experiment [3] it was 115%; in experiment [4] it was 83.5%; in [5] it was 85.9%; in [6], 59.4%. Further, the growth in experiment [7] was 85%; in experiment [8], 65.3%; in experiment [9], 86.7%; in [20], 94.4%; in experiment [11], 73.7%; in [12], 90.5%. Moreover, the growth is 67.8% in [13]; 116% in experiment [14]; 85.6% in experiment [15]; 64.5% in experiment [16]; -12.9% (active) in experiment [18]; 67.1% in [19].

Turning to `CC1(COc2ccc3ncc(C#Cc4cncc(C(=O)Nc5cccc(C(F)(F)F)c5)c4)n3n2)COC1`, the growth is 86.1% in experiment [1]; 82.1% in experiment [2]; 63% in [3]; 82.8% in experiment [4]; 91.3% in experiment [5]; 95.5% in [6]. Moreover, the growth in experiment [7] is 79.4%; in [8], 72.9%; in experiment [9], 65.6%; in [20], 86.8%; in experiment [11], 101%; in experiment [12], 61.9%. The growth in [13] is 58.2%; in experiment [14] it was 128%; in experiment [15] it was 72.4%; in experiment [16], 81.7%; in experiment [18], 88.4%; in [19] it was 84.9%.

Turning to `C=CCn1c(SCC(=O)Nc2ccc(C(=O)/C=C/c3cccc([N+](=O)[O-])c3)cc2)nnc1-c1c[nH]c2ccccc12`, the growth in [1] is 91.7%; in [2], 98.4%; in experiment [3], 97%; in experiment [4], 89.4%; in [5], 94.4%; in [6], 77.8%. In addition, the growth in experiment [7] is 59.5%; in experiment [8] it was 66.9%; in experiment [9], 31.1%; in experiment [10] it was 93.9%; in [11] it was 89.1%; in [12] it was 85.2%. Also, the growth in [13] is 67.8%; in [14], 102%; in experiment [15], 91.1%; in experiment [16], 87.1%; in experiment [17], 87.4%.

As for `CC(C)(C)CC(C)(C)n1nnnc1C(Nc1nccs1)c1cc2cccc3ccc4cccc1c4c32` (stereo not given), the growth in experiment [1] is 94.9%; in experiment [2], 104%; in experiment [3], 91.5%; in experiment [4], 89.9%; in [5], 98.1%; in experiment [6], 96.9%. Moreover, the growth in experiment [7] was 100%; in experiment [8], 68.4%; in experiment [9], 97%; in experiment [20] it was 101%; in experiment [11], 97.2%; in experiment [12], 99.4%. Further, the growth in experiment [13] is 87.9%; in experiment [14], 108%; in experiment [15] it was 96.1%; in [16] it was 75.9%; in experiment [18], 106%; in experiment [19] it was 121%.

For `NC(N)=Nc1ccc(Nc2cccc(Nc3ccc(Cl)c(C(F)(F)F)c3)c2)cn1`, the growth in [1] was 68.4%; in experiment [2], 29.8%; in [3], 45.6%; in experiment [4] it was 4.1% (active); in experiment [5], -43.2% (active); in [6], -24.9% (active). Moreover, the growth in experiment [7] was 34.5%; in experiment [8] it was 24.5%; in experiment [9], 13.8%; in experiment [10] it was 53.7%; in experiment [11] it was 43.1%; in experiment [12], 13.3%. Also, the growth in [13] was 82.3%; in [14], 98%; in experiment [15], 78.1%; in experiment [16], 41.6%; in experiment [17], 58.8%; in [18], 5.61% (active). For the same molecule, the growth in experiment [19] was 12.8%.

Consider `Cc1ccc(CSc2nc(-c3ccc(Cl)cc3)c(C#N)c(N3CCOCC3)n2)cc1`, for which the growth in [1] was 95.9%; in [2], 91.2%; in experiment [3], 108%; in experiment [4] it was 95.4%; in [5] it was 96.7%; in experiment [6], 80.3%. Further, the growth was 96.5% in experiment [7]; 73.1% in experiment [8]; 96.6% in experiment [9]; 93.8% in [20]; 95.1% in experiment [11]; 98.1% in experiment [12]. The growth was 86.1% in experiment [13]; 105% in experiment [14]; 98.9% in [15]; 76.4% in experiment [16]; 1.17% (active) in [18]; 85% in experiment [19].

As for `COc1ccc(-n2c(SCc3n[nH]c(=S)o3)nc3ccc(Cl)cc3c2=O)cc1`, the growth in [1] was 93.6%; in experiment [2], 105%; in experiment [3], 95.5%; in [4], 92.9%; in experiment [5] it was 104%; in experiment [6], 101%. The growth in experiment [7] was 93.5%; in experiment [8] it was 92%; in experiment [9], 101%; in [20], 95.1%; in experiment [11], 98.7%; in experiment [12], 92%. The growth in experiment [13] is 93.7%; in experiment [14], 105%; in [15] it was 97%; in [16], 85.5%; in [18] it was 98.7%; in experiment [19], 111%.

For the origin of these results see PubChem BioAssay (NCI).
